Data: PubChem BioAssay (Tox21)
Where “and” joins values, the source holds several entries; their conditions need not be identical. Equal entries are not always repeated. Inconclusive results are not listed. Where a call stands in place of a potency, no number is given. Calls of active or inactive are those of the source. Calls come from the whole dose curve; as a rule, active = well fitted cell-killing curve with a large enough effect in the repeat runs; inconclusive = weak or mixed curves, or effect the other way; inactive = no such curve, though single readings can be large or run the other way. Positions of bridges follow the written chain, without caps; N, C: chain ends. Non-standard residues stand in square brackets, D forms with d. Residues, ends and D or L forms follow the SMILES beside them. *: point of attachment. X1 = CC[C@@H](C)[C@@H](N)C1=N[C@H](C(=O)*)CS1; d(aIle) = CC[C@H](C)[C@@H](N)C(=O)O; dOrn = NCCC[C@@H](N)C(=O)O

Assay: qHTS assay to identify small molecule antagonists of the glucocorticoid receptor (GR) signaling pathway - cell viability counter screen (AID 720693); note: nearly all actives have a fitted effect of over 55% in size
Conditions: GR-bla HeLa viability, CellTiter-Glo luminescence, 18 h, with 5 nM dexamethasone present; series mostly up to 58.5 µM
From the text: National Center for Advancing Translational Sciences [NCATS]
NIH Chemical Genomics Center [NCGC]
U.S. Environmental Protection Agency [EPA]
National Institutes of Environmental Health Sciences [NIEHS]
National Toxicology Program [NTP]
U.S. Food and Drug Administration [FDA]
The Glucocorticoid receptor (GR) is one of the members of the nuclear receptor family of ligand-dependent transcription factors. GR plays a critical role in carbohydrate, protein and lipid metabolisms and programmed cell death. CellSensor GR-bla HeLa cell line (Invitrogen) contains a beta-lactamase reporter gene under the control of the glucocorticoid response element stably integrated into HeLa cells, a cervical cancer cell line that expresses glucocorticoid receptor. The activation of the reporter gene under culture conditions can be detected by fluorescence intensity. This cell line has been used to screen the Tox21 10K compound library and to identify the compounds that inhibit the GR signaling. The cytotoxicity of the Tox21 compound library against the GR-bla HeLa cell line was tested in parallel by measuring the cell viability using CellTiter-Glo assay in the same wells.
Tox21 Assay Protocol Summary:
The GR-bla HeLa cells were dispensed at 1500 cells/5 ul/well in 1536-well black wall/clear bottom plates using a Multidrop Combi (ThermoFisher Scientific, Waltham, MA) dispenser. After the assay plates were incubated at a 37 C/5% CO2 incubator for 4 hours, 23 nL of compounds dissolved in DMSO, positive controls or DMSO only was transferred to the assay plate by a pintool station (Kalypsys, San Diego, CA), followed by addition of 1 uL of dexamethasone (5 nM, final concentration in the well). The plates were incubated at 37 C for 18 hours. After 1 uL of LiveBLAzerTM B/G FRET substrate was added using a Flying Reagent Dispenser (Aurora Discovery, San Diego, CA), the plates were incubated at room temperature (RT) for 2 hours, and fluorescence intensity was measured by an Envision plate reader (PerkinElmer, Shelton, CT). After measurement of bla assay, 3 ul CellTiter-Glo (Promega, Madison, WI) was added to measure the cytotoxicity and the plates were then incubated at RT for 30 min. The luminescence was measured using a ViewLux (Perkin Elmer) plate reader.
Potency is the fitted concentration of half-maximal effect.

Row | SMILES | Potency
1 | Cc1ccc(C(C)(C)c2ccc(C)cc2)cc1 | inactive
2 | C=C(Nc1ccc(OCC)cc1)Nc1ccc(OCC)cc1 | inactive
3 | CC[C@@H](C)[C@@H](N)C1=N[C@H](C(=O)N[C@@H](CC(C)C)C(=O)N[C@@H](CCC(=O)O)C(=O)N[C@@H](C(=O)N[C@@H]2CCCCNC(=O)[C@@H](CC(N)=O)NC(=O)[C@@H](CC(=O)O)NC(=O)[C@@H](Cc3cnc[nH]3)NC(=O)[C@@H](Cc3ccccc3)NC(=O)[C@@H]([C@H](C)CC)NC(=O)[C@@H](CCCN)NC2=O)[C@@H](C)CC)CS1 (X1-LE[d(aIle)][dK][dOrn][dI][dF][dH][dD][dN]; lactam 4-C) | inactive
4 | O=C(CCCN1CCN2CCCC2C1)c1ccc(F)cc1 (stereo not given) | inactive
5 | CCCn1c(=O)[nH]c(=O)c2[nH]cnc21 | inactive
6 | CNC(=O)OCc1cccc(COC(=O)NC)n1 | inactive
7 | CC(C)(Oc1ccc(C2CCCc3ccccc32)cc1)C(=O)O (stereo not given) | inactive
8 | CC/C(=C(/CC)c1ccc(OP(=O)(O)O)cc1)c1ccc(OP(=O)(O)O)cc1 | inactive
9 | C[C@H](NCCc1ccc(O)cc1)[C@H](O)c1ccc(O)cc1 | inactive
10 | Cc1cnc(C(=O)O)c[n+]1[O-] | inactive
11 | O=C1CCCCCCCCCCCCCC1 | inactive
12 | CCN(CC)CC#CCOC(=O)C(O)(c1ccccc1)C1CCCCC1 (stereo not given) | inactive
13 | N[C@H](CO)C(=O)O | inactive
14 | CCC(=O)OC(OP(=O)(CCCCc1ccccc1)CC(=O)N1C[C@H](C2CCCCC2)C[C@H]1C(=O)O)C(C)C (stereo not given in full) | inactive
15 | CS(=O)(=O)c1ccc([C@@H](O)[C@@H](COC(=O)CN)NC(=O)C(Cl)Cl)cc1 | inactive
16 | C=CC1=C(C(=O)O)N2C(=O)[C@@H](NC(=O)/C(=N\O)c3csc(N)n3)[C@H]2SC1 (stereo in doubt) | inactive
17 | CCOc1ccc(NC(=S)Nc2ccc(OCC)cc2)cc1 | inactive
18 | CCOc1ccc([N+](=O)[O-])cc1 | 35.2 µM (active)
19 | O=C1c2ccccc2C(=O)C1c1ccc(F)cc1 | inactive
20 | C[C@@H]1C(=O)NC2=Nc3cccc(Cl)c3CN21 | inactive

Row | SMILES | Potency
21 | O=C1CCC/C=C\CCCCCCCCCC1 | inactive
22 | NCCCC(=O)O | inactive
23 | C[C@H]1O[C@@H](O[C@H]2CC[C@@]3(C)[C@H](CC[C@@H]4[C@@H]3C[C@@H](O)[C@]3(C)[C@@H](C5=CC(=O)OC5)CC[C@]43O)C2)C[C@H](O)[C@@H]1O[C@H]1C[C@H](O)[C@H](O[C@H]2C[C@H](O)[C@H](O[C@@H]3O[C@H](CO)[C@@H](O)[C@H](O)[C@H]3O)[C@@H](C)O2)[C@@H](C)O1 | 1.34 µM (active)
24 | CSCCC(N)C(=O)O (stereo not given) | inactive
25 | CON=C1C[C@]2(C[C@@H]3C[C@@H](C/C=C(\C)C[C@@H](C)/C=C/C=C4\CO[C@@H]5[C@H](O)C(C)=C[C@@H](C(=O)O3)[C@]45O)O2)O[C@H](/C(C)=C/C(C)C)[C@H]1C | 7.56 µM (active) and 10.7 µM (active)
26 | CO/N=C(\C(=O)N[C@@H]1C(=O)N2C(C(=O)O)=C(C[N+]3(C)CCCC3)CS[C@H]12)c1csc(N)n1 | inactive
27 | CC(C)CCC[C@@H](C)[C@H]1CC[C@H]2[C@@H]3CC[C@@H]4C[C@H](O)CC[C@]4(C)[C@H]3CC[C@]12C | inactive
28 | CN(Cc1ccccc1)Cc1ccccc1 | inactive
29 | O=C(O)c1cc2cc(Cc3cccnc3)ccc2o1 | inactive
30 | CCCCCCCCCCCCCCCC(=O)OC[C@H](COP(=O)([O-])OCC[N+](C)(C)C)OC(=O)CCCCCCCCCCCCCCC | inactive
31 | COc1cc2c(cc1O)CCN[C@]21CS[C@@H]2c3c(OC(C)=O)c(C)c4c(c3[C@H](COC1=O)N1[C@@H]2[C@H]2c3c(cc(C)c(OC)c3O)C[C@@H]([C@@H]1O)N2C)OCO4 | 60.1 nM (active) and 17.4 nM (active)
32 | COc1ccc(/C=C/C(=O)Nc2ccccc2C(=O)O)cc1OC | inactive
33 | CC(=O)OCC(=O)[C@@]1(O)CC[C@H]2[C@@H]3C[C@H](C)C4=CC(=O)C=C[C@]4(C)[C@H]3[C@@H](O)C[C@@]21C | inactive
34 | NC(N)=NCCCCN=C(N)N | inactive
35 | CO/N=C(\C(=O)N[C@@H]1C(=O)N2C(C(=O)O)=C(CSc3nc(C)c(CC(=O)O)s3)CS[C@H]12)c1csc(N)n1 | inactive
36 | C[C@H](O)CN(C)C | inactive
37 | CC/C=C\C/C=C\C/C=C\C/C=C\C/C=C\CCCC(=O)O | inactive
38 | NCCO/C=C/[C@H](N)C(=O)O | inactive
39 | Cc1ncc(C[n+]2csc(CCOP(=O)(O)O)c2C)c(N)n1 | inactive
40 | CC1(C)S[C@@H]2[C@H](N3C(=O)C(c4ccccc4)NC3(C)C)C(=O)N2[C@H]1C(=O)O (stereo not given in full) | inactive
